The full list was thinned out, with hits kept by preference.
mHTT-CaM PPI inh: mHTT-calmodulin interaction abrogation; P42858; AlphaScreen His-mHTT/GST-CaM binding, luminescence; inhibition, % at 15 µM; 190,000 tested, 3.6% active; AID 1671202;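 further: 0% = both proteins with DMSO and 100% = one protein alone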
Pf apPOL inh: Pf-apPOL DNA polymerase inhibition; Recombinant Pf-apPOL, molecular beacon fluorescence, 1.5 h; inhibition, % at 10 µM; 210,000 tested, 0.25% active; AID 1794808
The depositor's hits bear a star. No stated cut-off is given here; in the data, active means inhibition above about 50%; inactive means the rest.

What do the screens show for `CS(=O)(=O)Nc1ccc(Cl)c2cccnc12`?
mHTT-CaM PPI inh: 86*; Pf apPOL inh: -3

Results for Cc1oc(C(=O)O)cc1COc1ccc2c(C)c(C)c(=O)oc2c1C ?
mHTT-CaM PPI inh: 8; Pf apPOL inh: -6

How did O=C(Nc1ccc(S(=O)(=O)Nc2nccs2)cc1)C(Cl)Cl do in these assays?
mHTT-CaM PPI inh: 7; Pf apPOL inh: -6

Results for Cc1[nH]nc(-c2ccc(O)c(O)c2O)c1Oc1ccccc1 ?
mHTT-CaM PPI inh: 97*; Pf apPOL inh: -6

Results for CCCc1cc(C2CCCN2C(=O)Nc2cc(OC)cc(OC)c2)no1 (centres undefined) ?
mHTT-CaM PPI inh: -8; Pf apPOL inh: 0

How did CCOC(=O)CSc1nc2c([nH]c3ccccc32)c(=O)n1-c1ccc([N+](=O)[O-])cc1 do in these assays?
mHTT-CaM PPI inh: 4; Pf apPOL inh: 3

What do the screens show for `CC(C)c1ccc(N2CC(C(=O)NCc3ccccn3)CC2=O)cc1` (centres undefined)?
mHTT-CaM PPI inh: 9; Pf apPOL inh: -4

What do the screens show for `O=C(Cn1c(C(F)(F)F)nc2ccccc21)NCc1ccco1`?
mHTT-CaM PPI inh: 1; Pf apPOL inh: -1

Results for CCCNc1cc(N2CCCC(CCC(=O)NCc3ccc(F)cc3F)C2)ncn1 (centres undefined) ?
mHTT-CaM PPI inh: 2; Pf apPOL inh: -4

Results for CCOC(=O)NC(=O)c1ccsc1NC(=O)c1nc2ccccc2s1 ?
mHTT-CaM PPI inh: 62*; Pf apPOL inh: 8

What do the screens show for `Cc1ccc2nc3c(c(Nc4ccc(N5CCOCC5)cc4)c2c1)CCC3`?
mHTT-CaM PPI inh: 29; Pf apPOL inh: 0

What do the screens show for `COc1cccc2c1NC(c1ccccc1[N+](=O)[O-])C1CC=CC21` (centres undefined)?
mHTT-CaM PPI inh: 73*; Pf apPOL inh: -1

How did CCOc1ccc(C(=O)N2CCc3c(c(C(=O)NCc4cccc(C)c4)nn3C)C2)cc1 do in these assays?
mHTT-CaM PPI inh: -1; Pf apPOL inh: -11

What do the screens show for `CC(SCc1ccccc1)C(=O)NC(C)c1ccccc1` (centres undefined)?
mHTT-CaM PPI inh: -12; Pf apPOL inh: -4

What do the screens show for `Cc1nc(-c2cccc(NC(=O)C(c3ccccc3)n3cccc3)c2)cs1` (centres undefined)?
mHTT-CaM PPI inh: 67*; Pf apPOL inh: 6

How did CCNC(=O)N1CCc2nc(-c3ccc(F)cc3)ncc2C1 do in these assays?
mHTT-CaM PPI inh: 0; Pf apPOL inh: -2

Results for O=[N+]([O-])c1ccc(N2CCCC2)cc1SCc1ccco1 ?
mHTT-CaM PPI inh: 7; Pf apPOL inh: -1

What do the screens show for `Cc1cc(C)nc(NS(=O)(=O)c2ccc(NC(=O)C3C(C=C(Cl)Cl)C3(C)C)cc2)n1` (centres undefined)?
mHTT-CaM PPI inh: 67*; Pf apPOL inh: -5

Results for CCC(C)(C(=O)NC1CCCCC1)N(Cc1ccco1)C(C)=O (centres undefined) ?
mHTT-CaM PPI inh: 0; Pf apPOL inh: 2

Results for Cc1ccc(NC2=C(N3CCOCC3)C(=O)c3ccccc3C2=O)cc1 ?
mHTT-CaM PPI inh: 46; Pf apPOL inh: 4

What do the screens show for `CN(CCCNC(=O)C1CCN(c2ccc(N3CCCC3)nn2)CC1)Cc1ccccc1`?
mHTT-CaM PPI inh: 23; Pf apPOL inh: -5

What do the screens show for `O=C(O)c1ccc2c(c1)C1C=CCC1C(c1ccccc1[N+](=O)[O-])N2` (centres undefined)?
mHTT-CaM PPI inh: 53*; Pf apPOL inh: -19

Results for O=C(Nc1ccccc1[N+](=O)[O-])c1ccc(Cl)c(S(=O)(=O)NC2CCCC2)c1 ?
mHTT-CaM PPI inh: 28; Pf apPOL inh: -7

Results for Cc1ccc2nc(/C(C#N)=C/C=C/c3ccco3)[nH]c2c1 ?
mHTT-CaM PPI inh: 67*; Pf apPOL inh: -7

How did CC(=O)Nc1ccc(O)c(C(=O)O)c1 do in these assays?
Pf apPOL inh: -4

What do the screens show for `NC(=O)c1cc(Br)cc2c3c([nH]c12)CCCC3`?
mHTT-CaM PPI inh: 62*; Pf apPOL inh: 4

Results for C=CCNC(=O)C1CC(=O)N(c2cc(C)cc(C)c2)C1 (centres undefined) ?
mHTT-CaM PPI inh: -2; Pf apPOL inh: -5

How did COc1cc(C(Nc2ccccn2)c2ccc3cccnc3c2O)cc(Br)c1OC (centres undefined) do in these assays?
mHTT-CaM PPI inh: 98*; Pf apPOL inh: -3

What do the screens show for `Cc1ccccc1/C=c1\sc2n(c1=O)C(N)=C(C#N)C(c1ccccc1C)C=2C#N` (centres undefined)?
mHTT-CaM PPI inh: -2; Pf apPOL inh: 16

How did O=C(NC(Nc1ccc([N+](=O)[O-])cc1)C(Cl)(Cl)Cl)c1ccccc1 (centres undefined) do in these assays?
mHTT-CaM PPI inh: 44; Pf apPOL inh: -8

How did Cc1cccc(C(=O)n2nc(C)c(Sc3ccc([N+](=O)[O-])cc3)c2C)c1 do in these assays?
mHTT-CaM PPI inh: 32; Pf apPOL inh: 1

Results for Cc1ccc(CN2C(=O)NC3(CCN(C(=O)COc4cccc(C)c4)CC3)C2=O)cc1 ?
mHTT-CaM PPI inh: 5; Pf apPOL inh: -7

Results for COc1cccc(C=C2Oc3c(CN4CCN(CCO)CC4)c(O)cc(C)c3C2=O)c1OC ?
mHTT-CaM PPI inh: -3; Pf apPOL inh: -4

How did COc1ccc(-c2csc(Nc3cc(C)ccn3)n2)cc1OC do in these assays?
mHTT-CaM PPI inh: 47; Pf apPOL inh: 2

How did O=[N+]([O-])c1cccnc1N1CCOCC1 do in these assays?
mHTT-CaM PPI inh: -6; Pf apPOL inh: -8

Results for COc1cccc(C(=O)N2CCc3c(c(C(=O)NCc4ccc5c(c4)OCO5)nn3C)C2)c1 ?
mHTT-CaM PPI inh: 51*; Pf apPOL inh: -2

What do the screens show for `CCOc1cc(/C=C(\C#N)c2nc3ccccc3s2)ccc1O`?
mHTT-CaM PPI inh: 56*; Pf apPOL inh: -5

What do the screens show for `COc1ccc2cc(C(=O)N3CCc4c(c(C(=O)NCc5ccccc5)nn4C)C3)[nH]c2c1`?
mHTT-CaM PPI inh: 37; Pf apPOL inh: -2

Results for COc1ccccc1C(CC#N)C1CCOC(C)(C)C1 (centres undefined) ?
mHTT-CaM PPI inh: -3; Pf apPOL inh: 0

How did CCN(CC)c1ccc(/C=C2/N=C(c3ccccc3)NC2=O)cc1 do in these assays?
mHTT-CaM PPI inh: 88*; Pf apPOL inh: -5

How did COc1ccc(NC(=O)N2CC3CCCN3c3ccccc32)cc1 (centres undefined) do in these assays?
mHTT-CaM PPI inh: 62*; Pf apPOL inh: 1

Results for Cc1ccccc1CNC(=O)c1csc(-c2cn(C)c3ncccc23)n1 ?
mHTT-CaM PPI inh: 72*; Pf apPOL inh: -1

Results for CC(C)(C)C1(C)OC(=O)C(=Cc2cccc(O)c2)C(=O)O1 (centres undefined) ?
mHTT-CaM PPI inh: -3; Pf apPOL inh: -8

What do the screens show for `Cc1ccc(OCC(=O)Nc2nnc(C3CC(=O)N(c4ccccc4)C3)o2)cc1` (centres undefined)?
mHTT-CaM PPI inh: 22; Pf apPOL inh: -2

What do the screens show for `Cc1ccc(C2C=C(c3ccc(Br)cc3)Nc3nnnn32)cc1` (centres undefined)?
mHTT-CaM PPI inh: -2; Pf apPOL inh: 0

What do the screens show for `COc1cccc(C2C3=C(Nc4ncnn42)c2ccccc2OC3c2cccc(F)c2)c1` (centres undefined)?
mHTT-CaM PPI inh: 37; Pf apPOL inh: -4

How did O=c1oc2cc3occ(-c4ccc(Cl)cc4)c3cc2c2c1CCC2 do in these assays?
mHTT-CaM PPI inh: -2; Pf apPOL inh: 80*

How did O=C(Nc1nnc(-c2ccco2)o1)c1c[nH]c2ccccc12 do in these assays?
mHTT-CaM PPI inh: 72*; Pf apPOL inh: -28

How did CC(C)Cc1nnc(NS(=O)(=O)Cc2ccccc2)s1 do in these assays?
mHTT-CaM PPI inh: 0; Pf apPOL inh: -1

From PubChem BioAssay
